Source: PubChem BioAssay (several laboratories)
In the library only some 2% were active in any assay of this set; here they are far more common.
PG9 Ab binder: small molecules binding HIV-1 gp120 antibody PG9 | TR-FRET gp120-PG9 antibody binding | inhibition, % at 6.7 µM | 360,000 tested, 0.43% active; in the data active = inhibition above about 8.5%
Granule exo inh: lytic granule exocytosis inhibition. TALL-104 LAMP-1 surface exposure, flow cytometry; cells stimulated with thapsigargin and PMA. inhibition, % at 10 µM. 360,000 tested, 0.66% active. AID 651702;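 active = inhibition above about 55%, limit read from the data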
NR1D1 modulator: modulates human Rev-erb alpha binding to DNA. P20393. Rev-erbα–FITC-DNA binding, fluorescence polarization, 90 min. activity, % at 10 µM. 370,000 tested, 0.79% active;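 active = activity above about 14%, limit read from the data; passing the limit was not always enough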;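 also: 0% = DMSO wells with 35 nM protein and 100% = DMSO wells with 750 nM protein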
VLA-4 inh: inhibition in a human VLA-4 binding assay. VLA-4 expressing cells, ligand binding flow cytometry. AID 2557. inhibition, % (about 7 µM as worked out from the volumes in the protocol). 330,000 tested, 0.2% active. P13612; in the data active = inhibition above about 50%
ABCB6 inh MLPCN: blocks the human ABCB6 transporter | Q9NP58 | K562-ABCB6 porphyrin accumulation, flow cytometry, 1 h; hits give low values | fluorescence ratio to DMSO, % at 10 µM | 360,000 tested, 0.19% active | AID 602162;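 active = fluorescence ratio to DMSO below 75%, the collection mean minus 3 SD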;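 also: signal is porphyrin accumulated inside mitochondria; 100% equals median channel fluorescence of DMSO control wells; lower ratio means ABCB6 inhibition with less porphyrin fluorescence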
An asterisk follows results filed as active; i = inactive; / = not tested or not shown.

SMILES | PG9 Ab binder | Granule exo inh | NR1D1 modulator | VLA-4 inh | ABCB6 inh MLPCN
CC1(C)Cc2nc3sc4c(SCC(=O)O)ncnc4c3cc2CO1 | -2.3 | 1.2 | 1.1 | 14.2 | 101.0
COc1ccc(C(=O)Nc2cc(C(C)=O)c(/C=C/N(C)C)oc2=O)cc1 | -19.1 | -3.9 | 19.5 | 4.9 | 103.0
CN(CCO)c1cccc2c1S(=O)(=O)N(Cc1cn(Cc3ccc(F)cc3)nn1)Cc1ccccc1O2 | / | / | 0.2 | / | /
Cc1ccc([N+](=O)[O-])cc1N/C=C1\CCc2ccccc2C1=O | -1.5 | 57.1* | 3.7 | 4.8 | 95.0
CC(=O)O/N=C/c1c(N2CCOCC2)n(C)c2ccccc12 | -2.1 | -2.2 | -2.5 | 25.5 | 52.0*
O=[N+]([O-])c1cc(-c2ncccn2)c([N+](=O)[O-])s1 | -0.5 | 78.0* | 2.1 | -0.7 | 104.0
Cc1ccc(-c2ccc(/C=N/NC(N)=S)o2)cc1 | -2.5 | 103.1* | 5.7 | -7.3 | 93.0
Cc1cc(SCC(=O)c2cccs2)nc2c(C)cccc12 | 2.4 | 0.2 | 3.1 | 5.2 | 101.0
O=c1[nH][nH]cc1C=Nc1ccccc1O | -4.7 | 3.6 | -0.3 | 18.6 | 68.0*
CCCCc1cc2c(c(NC(C)=O)n1)c(=O)oc1ccccc12 | / | / | / | 27.6 | /
C=CCN1C(=O)[C@@H](CC(=O)N2CCCC2)[C@]2(C(=O)OC)CCCCC=C12 | / | / | 5.3 | / | /
CCNc1ccc(Br)cc(C(=O)/C=C/c2c(Cl)cccc2Cl)c1=O | / | 77.5* | / | -153.5 | 165.0
O=C(O)c1cc2c(=O)c3ccccc3oc2nc1C(F)(F)F | -2.2 | -4.0 | 2.7 | 5.1 | 97.0
NC(=S)N/N=C/c1ccc(-c2ccccc2)o1 | 2.5 | 91.0* | 1.3 | -7.1 | 101.0
CCOC(=O)N1CCN(C(=O)C[C@H]2C[C@@]3(C(=O)OC)C(=C[C@H](C(C)(C)C)O[C@@H]3C)N(Cc3cccc4ccccc34)C2=O)CC1 | / | / | -0.3 | / | /
COC(=O)[C@]12C[C@H](CC(=O)NCc3ccc(C)o3)C(=O)N(Cc3ccccc3)C1=C[C@H](C1CCCC1)O[C@@H]2C | 1.7 | / | -7.7 | / | /
O=C(CCc1ccccc1)N[C@H]1[C@H](OCc2ccccc2)CCC[C@@]12C(=O)N(Cc1ccccc1)c1ccccc12 | / | / | 2.9 | / | /
Cc1ccnc(N2C(=O)c3cccc4c([N+](=O)[O-])ccc(c34)C2=O)c1 | 0.3 | 77.3* | / | -122.1 | 177.0
O=C1c2ccccc2C(=O)N1OCCCN1C(=O)c2ccccc2S1(=O)=O | -1.9 | -10.5 | -0.2 | / | 31.0*
COc1ccc2[nH]c3c(=O)n(Cc4ccncc4)cnc3c2c1 | -1.3 | 9.4 | 4.4 | 5.6 | 93.0
CC(=O)Nc1nonc1-c1nc2ccccc2n1CCC#N | -2.6 | -1.0 | 3.5 | 1.1 | 102.0
O=C(Nc1ccc(Cl)c(Cl)c1)C1CCN(c2ncccn2)CC1 | / | / | -1.7 | / | /
CC(/C=C1\SC(=Nc2cccnc2)NC1=O)=C\c1ccccc1 | -2.0 | 57.0* | 0.2 | 3.2 | 102.0
CC(=O)Nc1c(-c2ccc(C(F)(F)F)cc2)nc2ncccn12 | / | / | -9.0 | / | /
CCCCn1c(=O)[nH]c2nc3cc(N)ccc3nc2c1=O | -10.6 | -3.9 | 14.3 | -84.1 | 137.0
SMILES | PG9 Ab binder | Granule exo inh | NR1D1 modulator | VLA-4 inh | ABCB6 inh MLPCN
CCOC(=O)C1=C(Cc2ccc(OC)cc2)C(=O)c2ccccc2C1=O | / | 105.2* | / | / | 513.0
Cc1ccc(-c2nc(=S)c3c(n2Cc2ccco2)CC(C)(C)OC3)cc1 | / | 61.1* | / | -2.3 | 100.0
CN1C(=O)[C@@]2(C3=C(CCCC3=O)OC3=C2C(=O)OC2(CCCCC2)C3)c2ccccc21 | -0.2 | / | 5.5 | / | /
CC(=O)Nc1ccc2nc(-c3cccs3)[nH]c2c1 | 3.0 | -1.2 | 7.0 | 93.6* | 95.0
C=CCN1C[C@@H](COCc2ccccc2)OCCS1(=O)=O | 2.4 | / | -2.8 | / | /
CCOC(=O)c1c(NC(=O)COc2ccccc2C#N)sc2c1CC(C)(C)NC2(C)C | -0.1 | 56.6* | -3.5 | 8.5 | 100.0
C[C@@H]1OC(C2CCCCC2)N(C)[C@H]2C[C@H]3c4[nH]c5cccc(-c6ccccc6)c5c4CCN3C(=O)[C@@H]12 (stereo partly drawn) | -2.3 | / | -2.7 | / | /
CCOC(=O)c1c(NC(=O)c2cccs2)sc2c1CCCC2 | -0.4 | 7.3 | 0.9 | -14.4 | 98.0
Cc1cc(C)c(S(=O)(=O)NCC23C=CC(O2)C2C(=O)N(c4ccccc4)C(=O)C23)c(C)c1 (stereo not drawn) | 0.4 | 76.9* | 4.0 | -14.7 | 95.0
CCN(C(=S)Nc1cc(S(=O)(=O)N2CCOCC2)ccc1Cl)c1cccc2ccccc12 | -1.1 | 60.6* | 11.0 | 4.7 | 97.0
CC(NC(=O)/C(C#N)=C/c1ccc([N+](=O)[O-])o1)c1ccccc1 (stereo not drawn) | -1.9 | 66.9* | 3.1 | -22.3 | 256.0
CCOc1cc2c(c3c1C(c1ccccc1)N(S(=O)(=O)c1ccc(C)cc1)C3)C(=O)C=CC2=O (stereo not drawn) | 5.1 | 73.7* | -8.4 | / | 106.0
Cc1nnc(N2C(=O)c3cccc4c([N+](=O)[O-])ccc(c34)C2=O)s1 | -1.1 | 85.9* | 5.4 | -29.9 | 124.0
CCOC(=O)[C@@]12CCCC3=C1N(CCC3)C(=O)[C@H]2CC(=O)NCCCCc1ccccc1 | / | / | 1.4 | / | /
COC(=O)C(Cc1c[nH]c2ccccc12)NC(=O)C1CC1 (stereo not drawn) | -1.2 | 4.8 | 5.4 | 5.8 | 94.0
COc1cccc(NC(=O)CSc2nc3c([nH]c4ccccc43)c(=O)n2C)c1 | -2.7 | -0.2 | 0.3 | 59.6* | 104.0
C=CC(=O)N1C/C(=C/c2ccc(F)cc2)C(=O)/C(=C\c2ccc(F)cc2)C1 | 0.1 | 93.9* | -2.8 | / | 93.0
Cc1nc(SCC(=O)NCc2ccco2)c2c(C)c(C)sc2n1 | -2.9 | 0.2 | -2.5 | 5.0 | 97.0
O=C1/C(=C\c2ccc(Cl)c(Cl)c2)CN(C(=O)CCN2CCOCC2)C/C1=C/c1ccc(Cl)c(Cl)c1 | -0.2 | 65.3* | -8.3 | / | 97.0
CC(C)(c1ccccc1)c1ccc(OCC2CO2)cc1 (stereo not drawn) | -0.1 | 56.0* | 6.6 | -6.6 | 93.0
CCN(CC)C(=O)c1ccc(C(CCOC(=O)Oc2ccccc2)c2ccc(OC)cc2)cc1 (stereo not drawn) | / | / | -2.8 | / | /
COc1ccc(S(=O)(=O)N2CCOCC2)cc1C(=O)Nc1ccc(N2CCCCCC2)cc1 | -5.9 | 2.7 | -13.4 | / | 93.0
CCOc1ccc(C2C(C#N)=C(C)NC3=C2C(=O)c2ccccc23)cc1 (stereo not drawn) | -3.5 | -2.2 | 2.1 | -2.7 | 99.0
COC(=O)c1ccc(NC(=O)c2ccc3c(c2)C(=O)N(Cc2cccnc2)C3=O)cc1 | -1.5 | -2.5 | 4.2 | 16.9 | 97.0
Cc1nc2c(-c3ccccc3)c(C)nn2c(C)c1CCC(=O)NCc1ccco1 | -0.9 | 4.7 | 4.4 | 4.7 | 99.0
O=C(O)C1C2C=CC(O2)C1C(=O)Nc1ccccc1C(F)(F)F (stereo not drawn) | 1.0 | 83.1* | 6.8 | -1.7 | 101.0
CC(C)n1nnnc1C1c2ccccc2OCC(=O)N1Cc1cccc(C(F)(F)F)c1 (stereo not drawn) | / | / | -7.1 | / | /
